Laboratory results published in PubChem BioAssay (NCATS).
Inconclusive results are not listed. Where a call stands in place of a potency, no number is given. Active and inactive are the calls of the source. Unless noted, calls follow the shape of the dose curve; as a rule, active = well fitted curve in the direction sought with a large enough effect; inconclusive = small, poorly fitted or top-dose-only effect, or another doubt; inactive = no such curve, though single readings can be large; an effect the other way counts as inactive or inconclusive.

Legend:
[1] = qHTS for differential inhibitors of proliferation of Plasmodium falciparum line Dd2 (AID 1882); conditions: Potency: Plasmodium falciparum Dd2 proliferation inhibition; also: nearly all actives have a fitted effect of over 65% in size; also: potency is read from the fitted curve at half-maximal effect
In short: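 SYBR Green I DNA fluorescence read-out, ex 485/em 535 nm. Signals were normalized to 0.29 uM artemisinin and DMSO wells, then corrected using vehicle-only plates flanking each stack. Parasite growth ran 72 h in erythrocytes before lysis.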

[2] = qHTS for differential inhibitors of proliferation of Plasmodium falciparum line W2 (AID 1883); conditions: Potency: Plasmodium falciparum W2 proliferation inhibition;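 also: parasites grown with compound for 72 h before lysis and staining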; also: potency is read from the fitted curve at half-maximal effect
[3] = biological target: Ferritin light chain (Equus caballus) (UniProt P02791); assay: qHTS Validation Assay for Identification of Novel General Anesthetics (AID 2323); also: series mostly up to about 77 µM
In short: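 Normalized fluorescence response, scaled between free 1-AMA and 1-AMA/apoferritin complex, fitted to a four-parameter Hill equation for concentration-effect values. Binding mix: 10 uM horse-spleen apoferritin, 50% saturated 1-AMA in PBS; read 380/535 nm after 10 min.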

[4] = biological target: ATP-dependent DNA helicase Q1 (Homo sapiens) (UniProt P46063); assay: qHTS Validation Assay for Inhibitors of RecQ-Like Dna Helicase 1 (RECQ1) (AID 2353)
In short: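 50 nM RECQ1T1 preincubated 15 min with compound in Tris pH 8.0 buffer with MgCl2, DTT, Tween-20 and 2.5 ug/ml poly(dI-dC); started with 200 nM TAMRA/BHQ-2 forked duplex and 2 mM ATP. Unwinding read as fluorescence (525/598 nm), two reads 2 h apart.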

[5] = biological target: RecQ-like DNA helicase BLM (Homo sapiens) (UniProt P54132); assay: qHTS Validation Assay for Inhibitors of Bloom's syndrome helicase (BLM) (AID 2364)
In short: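 Forked 20-bp duplex substrate (200 nM, TAMRA/BHQ-2) plus 2 mM ATP added after 15 min compound preincubation with 50 nM enzyme, pH 8.0, poly(dI-dC) 2.5 ug/ml. Strand separation followed by fluorescence (525/598 nm) over 2 h, normalized to enzyme-free and DMSO controls.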

[6] = Cytometric Cell-Based qHTS for Inhibitors of the mTORC1 Signaling Pathway in MEF (Tsc2-/-, p53-/-) Cells (AID 2660);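 also: Tsc2 and p53 null MEFs carrying empty vector with compound for 24 h; percent of cells above a phospho-rpS6 to PI ratio cutoff in each well; series mostly up to about 38 µM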
In short: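 Cells are plated, treated with compound for 24 hrs at 37 degree Celsius, then fixed, blocked and immunostained for phospho-rpS6 Ser235/236. Propidium iodide counterstain follows. Per-well % positive cells is derived from the PI-normalized phospho-S6 signal.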

[7] = High Content Imaging Cell-Based qHTS for Inhibitors of the mTORC1 Signaling Pathway in MEF (Tsc2-/-, p53-/-) Cells (AID 2666);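 also: percent of cells scored positive for phospho-rpS6 Ser235/236 immunostaining by imaging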
In short: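 Cells were plated, dosed with compound after 24 hrs, and incubated another 24 hrs at 37 degree Celsius. Fixed cells were immunostained for phospho-rpS6 Ser235/236 and counterstained, and the normalized signal was scored as % active cells against rapamycin and DMSO controls.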

[8] = qHTS for differential inhibitors of proliferation of Plasmodium falciparum line HB3 (AID 1886); conditions: Potency: Plasmodium falciparum HB3 proliferation inhibition;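 also: parasites grown with compound for 72 h before SYBR Green readout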; also: potency is read from the fitted curve at half-maximal effect
[9] = qHTS Assay for Modulators of Human Peripheral Myelin Protein 22 (PMP22) Expression/Activity (AID 1967; active = well fitted curve in the direction sought with a large enough effect in the signal ratio; the % refers to the signal ratio)
In short: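 Engineered MSC80 cells, Pmp22-promoter green and EF-alpha red luciferase reporters; 24h compound treatment at 37 °C. Concentration-response fits on green, red and ratio signals, each overlap-corrected, with %Activity normalized to untreated wells.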

Sequence of ATP-dependent DNA helicase Q1 (Homo sapiens) (P46063 whole entry, looked up): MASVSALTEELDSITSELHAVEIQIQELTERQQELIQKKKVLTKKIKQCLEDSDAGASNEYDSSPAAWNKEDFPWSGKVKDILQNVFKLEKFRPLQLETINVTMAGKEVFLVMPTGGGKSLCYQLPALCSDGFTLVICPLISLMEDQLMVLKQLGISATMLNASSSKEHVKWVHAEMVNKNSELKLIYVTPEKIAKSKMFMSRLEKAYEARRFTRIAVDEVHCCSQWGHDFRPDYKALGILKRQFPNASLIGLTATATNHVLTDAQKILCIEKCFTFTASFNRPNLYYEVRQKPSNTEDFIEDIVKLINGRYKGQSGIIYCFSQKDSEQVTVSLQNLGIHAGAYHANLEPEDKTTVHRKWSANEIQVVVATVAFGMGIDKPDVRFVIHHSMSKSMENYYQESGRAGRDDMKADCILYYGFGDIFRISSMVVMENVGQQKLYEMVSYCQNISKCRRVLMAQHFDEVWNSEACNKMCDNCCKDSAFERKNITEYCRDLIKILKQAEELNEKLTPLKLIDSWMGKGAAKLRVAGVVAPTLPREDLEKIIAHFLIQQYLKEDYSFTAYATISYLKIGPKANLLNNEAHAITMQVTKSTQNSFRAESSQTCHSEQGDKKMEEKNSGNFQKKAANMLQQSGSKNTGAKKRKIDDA
Sequence of RecQ-like DNA helicase BLM (Homo sapiens) (P54132 whole entry, looked up): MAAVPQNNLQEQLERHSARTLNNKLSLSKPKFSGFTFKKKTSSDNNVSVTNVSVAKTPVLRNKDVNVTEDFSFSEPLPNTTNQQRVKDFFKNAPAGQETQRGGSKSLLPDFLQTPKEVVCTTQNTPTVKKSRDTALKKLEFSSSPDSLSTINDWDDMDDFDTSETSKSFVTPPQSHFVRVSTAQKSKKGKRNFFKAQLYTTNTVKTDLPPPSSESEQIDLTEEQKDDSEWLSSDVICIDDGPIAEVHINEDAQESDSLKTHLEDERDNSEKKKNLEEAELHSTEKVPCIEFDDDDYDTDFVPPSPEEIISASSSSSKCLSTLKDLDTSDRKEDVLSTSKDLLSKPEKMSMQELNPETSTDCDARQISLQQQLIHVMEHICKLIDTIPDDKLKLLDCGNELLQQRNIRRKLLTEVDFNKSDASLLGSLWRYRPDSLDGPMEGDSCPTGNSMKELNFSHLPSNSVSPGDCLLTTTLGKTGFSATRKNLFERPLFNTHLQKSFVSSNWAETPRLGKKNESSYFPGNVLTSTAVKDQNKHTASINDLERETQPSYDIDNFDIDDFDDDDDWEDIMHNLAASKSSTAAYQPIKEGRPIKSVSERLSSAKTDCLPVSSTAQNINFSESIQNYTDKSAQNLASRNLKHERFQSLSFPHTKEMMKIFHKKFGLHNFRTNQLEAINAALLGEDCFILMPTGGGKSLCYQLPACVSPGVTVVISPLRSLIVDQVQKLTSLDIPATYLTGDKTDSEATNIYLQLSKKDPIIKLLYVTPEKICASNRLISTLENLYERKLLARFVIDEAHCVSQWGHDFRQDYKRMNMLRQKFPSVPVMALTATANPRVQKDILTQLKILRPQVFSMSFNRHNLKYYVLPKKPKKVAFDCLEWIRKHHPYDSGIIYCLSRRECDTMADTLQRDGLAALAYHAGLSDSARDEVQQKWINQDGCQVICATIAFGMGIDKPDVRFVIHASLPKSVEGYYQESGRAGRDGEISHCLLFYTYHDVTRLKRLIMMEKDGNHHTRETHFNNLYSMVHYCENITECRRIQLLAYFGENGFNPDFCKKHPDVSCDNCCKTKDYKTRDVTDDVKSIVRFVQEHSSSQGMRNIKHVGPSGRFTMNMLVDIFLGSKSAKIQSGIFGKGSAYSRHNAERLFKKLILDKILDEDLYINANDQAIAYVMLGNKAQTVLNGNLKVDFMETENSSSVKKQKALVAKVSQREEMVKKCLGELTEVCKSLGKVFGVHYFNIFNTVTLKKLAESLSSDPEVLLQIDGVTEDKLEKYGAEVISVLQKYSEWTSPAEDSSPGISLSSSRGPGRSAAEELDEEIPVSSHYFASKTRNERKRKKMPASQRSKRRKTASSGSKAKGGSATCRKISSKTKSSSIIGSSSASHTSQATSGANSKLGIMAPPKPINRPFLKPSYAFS
Sequence of Ferritin light chain (Equus caballus) (P02791 2-175 limits assumed): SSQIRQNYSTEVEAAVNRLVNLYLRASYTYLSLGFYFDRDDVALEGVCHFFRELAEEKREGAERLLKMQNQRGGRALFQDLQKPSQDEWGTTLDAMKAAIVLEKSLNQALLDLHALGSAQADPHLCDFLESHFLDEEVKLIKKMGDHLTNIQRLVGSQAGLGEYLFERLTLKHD

Row | Compound | Potency [1] | Potency [2] | outcome [3] | Potency [4] | Potency [5] | outcome [6] | Potency [7] | Potency [8] | outcome [9]
1 | CCn1ccnc1CC1COc2ccccc2O1 (stereo not given) | inactive | 10 µM (active) | inactive | inactive | inactive | inactive | inactive |  | 
2 | COc1cc2c(cc1OC)-c1cc(=Nc3c(C)cc(C)cc3C)n(C)c(=O)n1CC2 | 8.91 µM (active) | 3.55 µM (active) |  | inactive |  | inactive | inactive | 3.55 µM (active) | 
3 | OC(CCN1CCCCC1)(c1ccccc1)C1CCCCC1 (stereo not given) | 3.55 µM (active) | 3.16 µM (active) | inactive | inactive |  | inactive | inactive | 11.2 µM (active) | 
4 | Nc1nc(N)c2nc(-c3ccccc3)c(N)nc2n1 | inactive | 15.8 µM (active) |  | inactive | inactive | inactive | inactive | 12.6 µM (active) | 
5 | Cc1nc2c([nH]1)c(=O)n(C)c(=O)n2Cc1ccco1 | inactive | inactive | inactive | inactive |  | inactive | inactive | inactive | 
6 | N[C@@H](COP(=O)(O)O)C(=O)O | inactive |  | inactive | inactive |  | inactive | inactive | inactive | inactive
7 | c1cnc(N2CCN(Cc3ccc4c(c3)OCO4)CC2)nc1 | inactive |  | inactive | inactive | inactive | inactive | inactive | inactive | 
8 | FC(F)(F)c1ccccc1-n1ccnc1 | inactive |  | inactive | inactive | inactive | inactive | inactive | inactive | 
9 | Brc1c(NC2=NCCN2)ccc2nccnc12 | inactive |  |  | inactive |  | inactive | inactive |  | 
10 | CN(C)CC[C@@H](c1ccc(Br)cc1)c1ccccn1 |  | 1 µM (active) | inactive | inactive | inactive | inactive | inactive | inactive | 
11 | CCCNC(C)C(=O)Nc1ccccc1C (stereo not given) | inactive |  | inactive | inactive | inactive | inactive | inactive | inactive | 
12 | Cc1scc2c1N(C(=O)CN1CCN(C)CC1)c1ccccc1NC2=O | inactive |  | inactive | inactive | inactive | inactive | inactive |  | 
13 | CCCOc1ccccc1-c1nc2n[nH]nc2c(=O)[nH]1 | inactive |  | inactive | inactive |  | inactive | inactive | inactive | 
14 | COCCOC(=O)C1=C(C)NC(C)=C(C(=O)OC(C)C)C1c1cccc([N+](=O)[O-])c1 (stereo not given) |  | 6.31 µM (active) |  | inactive |  | inactive | inactive | 8.91 µM (active) | 
